The source of these data is PubChem BioAssay (EPA / NIEHS).

SMILES strings stand for the structures. Active and inactive are the calls of the source. How the source made its calls: active means hit-call score of the fitted dose curve at least 0.9, where 1 is the maximum; inactive means score below 0.9.

As usually defined, the AC50 is the midpoint of the concentration-response curve, whichever way the signal moves.

Cellular tumor antigen p53 (Homo sapiens), sequence (P04637 whole entry, looked up): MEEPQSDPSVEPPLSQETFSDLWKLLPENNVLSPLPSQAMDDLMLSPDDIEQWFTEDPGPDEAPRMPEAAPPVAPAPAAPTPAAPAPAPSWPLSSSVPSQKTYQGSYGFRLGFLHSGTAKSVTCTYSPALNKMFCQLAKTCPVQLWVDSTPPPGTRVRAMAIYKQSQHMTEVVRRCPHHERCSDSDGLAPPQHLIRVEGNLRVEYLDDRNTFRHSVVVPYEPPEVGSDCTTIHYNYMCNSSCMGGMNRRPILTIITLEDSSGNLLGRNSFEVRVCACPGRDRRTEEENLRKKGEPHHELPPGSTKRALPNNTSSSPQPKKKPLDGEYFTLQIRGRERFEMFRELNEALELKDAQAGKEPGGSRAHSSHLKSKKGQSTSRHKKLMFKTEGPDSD

Read-out in the first experiment: Cellular tumor antigen p53 (Homo sapiens) (UniProt P04637)
In words: LTEA_HepaRG_TP53: Life Technologies and Expression Analysis (LTEA) Assay for Tumor Protein P53 (TP53) using HepaRG (AID 2283537). The conditions noted are these: mRNA level, 48 h; actives raise or lower the signal. The essentials: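 Differentiated HepaRG cells in serum-free induction medium exposed 48 h in duplicate to 8 half-log concentrations, top 100 uM, 0.5% DMSO. TP53 mRNA by TaqMan qRT-PCR (Fluidigm), normalized to ACTB, GAPDH, POLR2A; fitted bidirectionally versus DMSO.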
For `ClCCOCCCl`, the result was inactive.

In the case of `c1ccc(N=Nc2ccccc2)cc1`, the outcome was inactive.

Regarding `Clc1ccc(C(c2ccc(Cl)cc2)C(Cl)(Cl)Cl)cc1`, the molecule was classed as inactive. Consider `[As]#[In]`, for which the molecule was classed as inactive. As for `O=Cc1ccco1`, the call was inactive. In the case of `Nc1cc(Cl)cc(C(=O)O)c1Cl`, the call was inactive.

As for `Nc1ccc(Oc2ccc(N)cc2)cc1`, the call was inactive. Consider `O=C1CCCO1`, for which the AC50 is 50 µM (active). As for `CC(C)N(Cc1ccccc1)C(=O)C(C)(C)C`, the outcome was inactive. Take `COC(=O)c1ccccc1N`: the call was inactive. Same read-out and setting: in the case of `Clc1ccc(C(c2ccc(Cl)cc2)C(Cl)Cl)cc1` it was “inactive”; in that of `c1ccc2c(c1)-c1cccc3cccc-2c13`, “inactive”. On to `C1=Cc2cccc3cccc1c23`, for which the call was inactive. `c1ccc2c(c1)oc1ccccc12`: the call was inactive. On to `CCC[CH2][Sn]([Cl])([CH2]CCC)[CH2]CCC`, for which the AC50 was 11.6 µM (active).

Turning to `CC(C)(O)c1cnn2c(-c3ccc(F)c(-c4c(F)cccc4C#N)c3)cnc2n1`, the molecule was classed as inactive.

With `c1ccc(NNc2ccccc2)cc1`, the molecule was classed as inactive.

On to `CN(C)c1ccc(C(=O)c2ccc(N(C)C)cc2)cc1`, for which the outcome was inactive.

For `CCCCC(CC)COC(=O)c1ccc(C(=O)OCC(CC)CCCC)c(C(=O)OCC(CC)CCCC)c1` (stereo not given), the molecule was classed as inactive. As for `CN(C)C(=O)Nc1ccc(Cl)cc1`, the molecule was called inactive. For `Cc1ccc(N)cc1`, the molecule was called inactive. In the case of `Nc1ccc([N+](=O)[O-])cc1`, the result was inactive.

Take `CC(O)CCO` (stereo not given): the result was inactive. `Oc1ccc2ccc3cccc4ccc1c2c34`: the outcome was inactive. As to `CCCCCCCCCCCCCN1CC(C)OC(C)C1` (stereo not given), the outcome was inactive. On to `C[N+](C)(C)CC1CO1` (stereo not given), for which the result was inactive. Turning to `Cc1ccc([N+](=O)[O-])cc1`, the outcome was inactive.

Read-out in a further experiment: UDP glucuronosyltransferase (UGT1A1), UGT1A1 (gene 54658)
The experiment in a line: LTEA_HepaRG_UGT1A1: Life Technologies and Expression Analysis (LTEA) Assay for UDP glucuronosyltransferase (UGT1A1) using HepaRG (AID 2283538). The conditions noted are these: mRNA level, 48 h; actives raise or lower the signal. The essentials: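 UGT1A1 transcript level, measured by qRT-PCR with three housekeeping genes for normalization, after 48 h treatment of human HepaRG cells (0.5% DMSO, duplicates, up to 100 uM, half-log steps, 8 points). Curves fit both directions against DMSO baseline.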
On to `ClCCOCCCl`, for which the outcome was inactive.

Take `c1ccc(N=Nc2ccccc2)cc1`: the result was inactive. As for `Clc1ccc(C(c2ccc(Cl)cc2)C(Cl)(Cl)Cl)cc1`, the AC50 was 2.03 µM (active).

Regarding `[As]#[In]`, the result was inactive. Take `O=Cc1ccco1`: the result was inactive. `Nc1cc(Cl)cc(C(=O)O)c1Cl`: the outcome was inactive.

As for `Nc1ccc(Oc2ccc(N)cc2)cc1`, the AC50 was 78.9 µM (active). On to `O=C1CCCO1`, for which the outcome was inactive. With `CC(C)N(Cc1ccccc1)C(=O)C(C)(C)C`, the concentration at half-maximal activity (AC50) is 6.96 µM (active). `COC(=O)c1ccccc1N`: the molecule was called inactive. For `CCNS(=O)(=O)C(F)(F)C(F)(F)C(F)(F)C(F)(F)C(F)(F)C(F)(F)C(F)(F)C(F)(F)F`, the outcome was inactive. Consider `Clc1ccc(C(c2ccc(Cl)cc2)C(Cl)Cl)cc1`, for which the AC50 was 6.66 µM (active).

For `c1ccc2c(c1)-c1cccc3cccc-2c13`, the AC50 was 16.1 µM (active). With `C1=Cc2cccc3cccc1c23`, the molecule was called inactive. Consider `c1ccc2c(c1)oc1ccccc12`, for which the molecule was called inactive. For the molecule `CCC[CH2][Sn]([Cl])([CH2]CCC)[CH2]CCC`, the AC50 was 3.12 µM (active). In the case of `CC(C)(O)c1cnn2c(-c3ccc(F)c(-c4c(F)cccc4C#N)c3)cnc2n1`, the concentration at half-maximal activity (AC50) was 0.268 µM (active). As for `c1ccc(NNc2ccccc2)cc1`, the result was inactive.

With `CN(C)c1ccc(C(=O)c2ccc(N(C)C)cc2)cc1`, the half-maximal activity concentration (AC50) was 13.2 µM (active). As to `CCCCC(CC)COC(=O)c1ccc(C(=O)OCC(CC)CCCC)c(C(=O)OCC(CC)CCCC)c1` (stereo not given), the molecule was classed as inactive. As for `CN(C)C(=O)Nc1ccc(Cl)cc1`, the AC50 was 30.8 µM (active). `Cc1ccc(N)cc1`: the call was inactive.

For `Nc1ccc([N+](=O)[O-])cc1`, the result was inactive.

For `CC(O)CCO` (stereo not given), the outcome was inactive. As to `Oc1ccc2ccc3cccc4ccc1c2c34`, the molecule was called inactive. In the case of `CCCCCCCCCCCCCN1CC(C)OC(C)C1` (stereo not given), the molecule was classed as inactive. For `C[N+](C)(C)CC1CO1` (stereo not given), the result was inactive. In the case of `Cc1ccc([N+](=O)[O-])cc1`, the AC50 is 8.26 µM (active).
